PubChem BioAssay AID1490 (National Center for Advancing Translational Sciences (NCATS), 2009)
Among all 310,000 compounds or so, about 11,000 (3.5%) were called active. About 4% were inconclusive and are not listed. What follows is part of a selection rich in actives, with near analogues and random picks from the rest. A number with no mark means an inactive call. Calls come from the whole dose curve; as a rule, active = well fitted inhibition curve with a large enough effect; inconclusive = small, poorly fitted or top-dose-only effect, or another doubt; inactive = no such curve, though single readings can be large or run the other way.

These molecules were tested against 4'-phosphopantetheinyl transferase ffp (Bacillus subtilis) (UniProt Q9F4F7) (assay: qHTS Assay for Inhibitors of Bacillus subtilis Sfp phosphopantetheinyl transferase (PPTase)). Details: Biochemical Sfp PPTase activity.
Outline: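 With Hepes-Na pH 7.6 buffer containing 10 mM MgCl2, Sfp (15 nM) modified BHQ-2-YbbR (12.5 uM) using rhodamine-CoA (5 uM). Two reads 30 minutes apart at 525/598 nm yielded each well's rate.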
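Note: the enzyme is Sfp with the accession as filed and its product quenches rhodamine fluorescence.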
Potency is the fitted concentration of half-maximal effect.
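Throughout, for largest response in the series, negative = inhibition: 0% = enzyme reaction without inhibitor and -100% = no enzyme wells.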

Row | SMILES | largest response in the series, negative = inhibition [%] | Potency
1 | CCn1c(SCC(=O)Nc2nccs2)nnc1-c1ccncc1 | 2.26 | –
2 | COC(=O)c1cc(S(=O)(=O)N2CCN(c3cc(C)ccc3C)CC2)c[nH]1 | 24.2 | –
3 | CCc1ccc(Oc2coc3cc(O)ccc3c2=O)cc1 | 12.7 | –
4 | CC(C)(C)NC(=O)C(c1ccc(Cl)cc1)N(CCO)C(=O)c1snc(C(N)=O)c1N (configuration not stated) | 3.24 | –
5 | CCOC(=O)c1ccccc1NC(=O)CC1Nc2ccccc2NC1=O (configuration not stated) | 5.03 | –
6 | O=C(Nc1cccnc1Cl)c1cc(-c2cccc(Cl)c2)on1 | -6.07 | –
7 | CCC(C)NC(=O)C1c2ccccc2C(=O)N1Cc1ccccc1 (configuration not stated) | 0.907 | –
8 | O=[N+]([O-])c1ccc(N2CCN(c3ccc(F)cc3)CC2)cn1 | 10.5 | –
9 | COc1ccc(-c2oc3ncn(Cc4ccco4)c(=N)c3c2-c2ccc(OC)cc2)cc1 | – | 39.8 µM (active)
10 | COCCn1c(C)cc(C2=NNC(=Nc3ccc(F)cc3)SC2)c1C | – | 50.1 µM (active)
11 | O=C(NCc1ccccn1)c1cc(Br)ccc1Cl | -2.95 | –
12 | O=C(NC1CCCC1)C(c1ccco1)N(C(=O)c1ccco1)c1ccc(F)cc1 (configuration not stated) | 20.8 | –
13 | O=C(Nc1ccc(Cl)cc1)c1cccc(OC(=S)N2CCOCC2)c1 | 5.61 | –
14 | O=C(CCCN1C(=O)/C(=C/c2cccs2)SC1=S)Nc1ccc(O)cc1 | -1.57 | –
15 | COc1cccc(CNC(=O)C2CCCN(c3ncnc4c3nc3n4CCCCC3)C2)c1 (configuration not stated) | 3.29 | –
16 | Cc1ccc(NS(=O)(=O)c2ccc3c(c2)NC(=O)CO3)cc1 | 7.8 | –
17 | CCOc1cc(C(=S)N2CCOCC2)ccc1OS(=O)(=O)c1ccc(Br)cc1 | 22.9 | –
18 | C/C(=N/NC(=O)CSc1ccccn1)c1ccc([N+](=O)[O-])cc1 | 0.345 | –
19 | Cc1nn(-c2ccccc2)c2c1c(C)c(CCC(=O)NCC1CCCO1)c(=O)n2C (configuration not stated) | 20.2 | –
20 | Cc1cc(=O)oc2c3c(cc(OCC(=O)NCCC(=O)N[C@@H](C)C(=O)O)c12)OC(C)(C)CC3 | 2.46 | –
21 | CC[C@]1([C@H]2O[C@@H]([C@@H]3O[C@](O)(CO)[C@@H](C)C[C@H]3C)C[C@H]2C)CC[C@@H]([C@]2(C)CC[C@@]3(C[C@@H](O)[C@@H](C)[C@@H]([C@H](C)[C@H](OC)[C@H](C)C(=O)O)O3)O2)O1 | 15.5 | –
22 | Cc1ccc(C)c(OCCC(=O)OCC(=O)N2CCN(c3ccccc3)CC2)c1 | -6.17 | –
23 | COc1ccc(OCc2nnc3n2N=C(c2ccccc2)C(CC(=O)O)S3)cc1 (configuration not stated) | – | 4.47 µM (active)
24 | O=C(NN1C(=O)C2C3C=CC(O3)C2C1=O)c1ccccc1 (configuration not stated) | – | 44.7 µM (active)

Row | SMILES | largest response in the series, negative = inhibition [%] | Potency
25 | CC1(C)CC(CC(=O)O)C(=O)O1 (configuration not stated) | -8.59 | –
26 | CC(=O)Nc1ccc(S(=O)(=O)N2N=NC3C2C2CC4C3(CN(C(=O)OC(C)(C)C)S4(=O)=O)O2)cc1 (configuration not stated) | 11.6 | –
27 | CCOC(=O)C1CCCN(CCSc2ccc(C)cc2)C1 (configuration not stated) | 12.5 | –
28 | Cn1c(=O)[nH]c(=O)c2c1nc(Br)n2CCCCSc1nc2ccccc2o1 | 3.31 | –
29 | CCOC(=O)C1CCCN(S(=O)(=O)c2ccc(-n3cnnn3)c(C)c2)C1 (configuration not stated) | 13.1 | –
30 | O=C(c1ccco1)N1CCN(C(=O)c2cc(-c3ccccc3F)no2)CC1 | 1.68 | –
31 | O=C(Cn1nc(C(=O)O)c2ccccc2c1=O)Nc1ccc(F)cc1 | 1.99 | –
32 | Cc1cc(Cl)ccc1NC(=S)NCCCN1CCCC1=O | 5.94 | –
33 | O=C(NCc1ccccn1)c1ccc2nc(-c3ccco3)c(-c3ccco3)nc2c1 | – | 14.1 µM (active)
34 | CCC(=O)NC(=S)Nc1ccc(NC(=O)c2ccco2)c(Cl)c1 | – | 39.8 µM (active)
35 | CCOc1ccc(-n2c(SCC(N)=O)nnc2-c2ccco2)cc1 | 27.1 | –
36 | Cc1cc2nc3c(=O)n(Cc4ccccc4)c(=O)[nH]c3nc2cc1N | – | 20 µM (active)
37 | CCCCN=C1N/C(=C\c2ccco2)C(=O)N1c1ccccc1 | – | 56.2 µM (active)
38 | Cc1ccc(NC2CCCN(C(=O)CCc3cn[nH]c3)C2)cc1C (configuration not stated) | 7.06 | –
39 | Cc1ccc(NC(=O)Cn2nnc(C(=O)NCc3ccco3)c2N)c(C)c1 | -4.99 | –
40 | Cc1ccc(S(=O)(=O)N(C)C)cc1NC(=O)c1ccccc1Br | 14 | –
41 | CC(C)=C1SC(N2CCN(c3cccc(C)c3)CC2)=NC1=O | -3.03 | –
42 | Clc1ccc(N/N=C/c2cccs2)nn1 | -26.9 | –
43 | Cc1ccc(-c2ccc(/C=C(\C#N)C(N)=S)o2)c([N+](=O)[O-])c1 | – | 35.5 µM (active)
44 | C/C(=N\Nc1ncc(Cl)cc1Cl)c1ccc(S(=O)(=O)NCc2ccco2)cc1 | -16.4 | –
45 | OC(CNC1CCCC1)COc1ccc(F)cc1 (configuration not stated) | 1.37 | –
46 | O=C(Nc1nnc(S(=O)(=O)N2CCOCC2)s1)c1cccc(Br)c1 | 19.1 | –
47 | Cc1cc(O)c(C2(O)C(=O)Nc3ccccc32)cc1C (configuration not stated) | 0.726 | –
